Data reported in PubChem BioAssay (NCI).
This is part of a sample that, as a whole, favours compounds with a hit. Of some 83,000 tested, about 20% had one in any assay.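 Values shown are percent growth following 48 h exposure of cells in 96-well plates to a single concentration of compound; below 10 was considered active.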

What was measured:
Experiment in all cases: NCI-60 one-dose screen, 48 h (100 = growth as untreated, 0 = no growth, -100 = all killed)
HCT-15 colon = conditions: 10 µM unless noted
HT29 colon = conditions: 10 µM unless noted
SNB-75 CNS = conditions: 10 µM unless noted
SNB-19 CNS = conditions: 10 µM unless noted
U251 CNS = conditions: 10 µM unless noted
PC-3 prostate = conditions: 10 µM unless noted
UACC-62 melanoma = conditions: 10 µM unless noted
LOX IMVI melanoma = conditions: 10 µM
SK-MEL-28 melanoma = conditions: 10 µM unless noted
SK-MEL-2 melanoma = conditions: 10 µM unless noted
EKVX NSCLC = conditions: 10 µM unless noted
SN12C renal = conditions: 10 µM unless noted
UO-31 renal = conditions: 10 µM unless noted
TK-10 renal = conditions: 10 µM unless noted
ACHN renal = conditions: 10 µM unless noted
CAKI-1 renal = conditions: 10 µM unless noted
A498 renal = conditions: 10 µM unless noted
CCRF-CEM leukemia = conditions: 10 µM unless noted
MOLT-4 leukemia = conditions: 10 µM unless noted
SK-MEL-5 melanoma = conditions: 10 µM unless noted

Measured: growth

O=C1C=Cc2ccccc2/C1=C/c1[nH]c(=O)[nH]c1O
inactive: HCT-15 colon 59.7% | HT29 colon 37.7% | SNB-75 CNS 31.9% | SNB-19 CNS 34.1% | U251 CNS 29.3% | PC-3 prostate 27.4% | UACC-62 melanoma 24% | LOX IMVI melanoma 48.8% | SK-MEL-28 melanoma 30.6% | SK-MEL-2 melanoma 22.9% | EKVX NSCLC 69.6% | SN12C renal 60.6% | UO-31 renal 52.5% | TK-10 renal 65.2% | ACHN renal 55.3% | CAKI-1 renal 68.7% | A498 renal 32.7% | CCRF-CEM leukemia 24.3% | MOLT-4 leukemia 43%

CCOC(=O)CNC(=O)Sc1ccc(C(C)(C)C)cc1
inactive: HCT-15 colon 94.3% | HT29 colon 114% | SNB-75 CNS 75.7% | SNB-19 CNS 103% | U251 CNS 83.5% | SK-MEL-5 melanoma 107% | UACC-62 melanoma 91% | LOX IMVI melanoma 83.9% | SK-MEL-28 melanoma 113% | SK-MEL-2 melanoma 87.1% | EKVX NSCLC 111% | SN12C renal 93.5% | UO-31 renal 64.2% | TK-10 renal 96% | ACHN renal 101% | CAKI-1 renal 100% | A498 renal 119% | MOLT-4 leukemia 32.5%

CCC(C)C1CCC(O)CC1 (centres undefined)
inactive: HCT-15 colon 104% | HT29 colon 105% | SNB-75 CNS 91.7% | SNB-19 CNS 112% | U251 CNS 98.8% | PC-3 prostate 100% | UACC-62 melanoma 104% | LOX IMVI melanoma 101% | SK-MEL-28 melanoma 106% | SK-MEL-2 melanoma 104% | EKVX NSCLC 113% | SN12C renal 108% | UO-31 renal 90.7% | TK-10 renal 103% | ACHN renal 105% | CAKI-1 renal 96.6% | A498 renal 103% | CCRF-CEM leukemia 125% | MOLT-4 leukemia 104%

CC(C)(C)[Si](C)(C)OCC1OC(n2cnc3c(N)ncnc32)CC1OS(C)(=O)=O (centres undefined)
inactive: HCT-15 colon 115% | HT29 colon 108% | SNB-75 CNS 97.4% | SNB-19 CNS 108% | U251 CNS 91.7% | SK-MEL-5 melanoma 98.5% | UACC-62 melanoma 90.4% | LOX IMVI melanoma 95.4% | SK-MEL-28 melanoma 105% | SK-MEL-2 melanoma 105% | EKVX NSCLC 105% | SN12C renal 101% | UO-31 renal 86.8% | TK-10 renal 99.7% | ACHN renal 114% | CAKI-1 renal 96.2% | A498 renal 67.6% | CCRF-CEM leukemia 101% | MOLT-4 leukemia 105%

CCCC1OC(c2ccco2)OCC1CC (centres undefined)
inactive: HCT-15 colon 97.2% | HT29 colon 103% | SNB-75 CNS 84.2% | SNB-19 CNS 98.2% | U251 CNS 94.8% | PC-3 prostate 92.5% | UACC-62 melanoma 91.7% | LOX IMVI melanoma 95.1% | SK-MEL-28 melanoma 113% | SK-MEL-2 melanoma 97.7% | EKVX NSCLC 96.4% | SN12C renal 98.4% | UO-31 renal 77.6% | TK-10 renal 97.1% | ACHN renal 105% | CAKI-1 renal 88.2% | A498 renal 94.6% | CCRF-CEM leukemia 93% | MOLT-4 leukemia 89.3%

CC1=CC(=Nc2ccc(N(C)C)cc2)C=C(C)C1=O
inactive: HCT-15 colon 85.7% | HT29 colon 98.6% | SNB-75 CNS 75.8% | SNB-19 CNS 106% | U251 CNS 92.7% | SK-MEL-5 melanoma 74% | UACC-62 melanoma 37.7% | LOX IMVI melanoma 46.4% | SK-MEL-28 melanoma 96.8% | SK-MEL-2 melanoma 110% | EKVX NSCLC 93% | SN12C renal 97.3% | UO-31 renal 62.3% | TK-10 renal 133% | ACHN renal 77.3% | CAKI-1 renal 91.2% | A498 renal 76.8% | CCRF-CEM leukemia 76.1% | MOLT-4 leukemia 87.6%

C=CCc1cc(OC)c(OC)c(OC)c1
inactive: HCT-15 colon 99.1% | HT29 colon 98% | SNB-75 CNS 101% | SNB-19 CNS 103% | U251 CNS 102% | PC-3 prostate 100% | UACC-62 melanoma 97.4% | LOX IMVI melanoma 102% | SK-MEL-28 melanoma 115% | SK-MEL-2 melanoma 108% | EKVX NSCLC 111% | SN12C renal 99.5% | UO-31 renal 105% | TK-10 renal 104% | ACHN renal 108% | CAKI-1 renal 100% | A498 renal 100% | CCRF-CEM leukemia 104% | MOLT-4 leukemia 104%

CN(C)c1ccc2c(N(C)C)cc(N(C)C)nc2c1
inactive: HCT-15 colon 92% | HT29 colon 34.4% | SNB-75 CNS 92.5% | SNB-19 CNS 84.5% | U251 CNS 90.8% | SK-MEL-5 melanoma 100% | UACC-62 melanoma 81.9% | LOX IMVI melanoma 87.7% | SK-MEL-28 melanoma 84.4% | SK-MEL-2 melanoma 143% | EKVX NSCLC 75.8% | SN12C renal 83.1% | UO-31 renal 50.3% | TK-10 renal 104% | ACHN renal 76.5% | CAKI-1 renal 68.6% | A498 renal 78.9% | MOLT-4 leukemia 80.3%

O=CNCCc1ccccc1
inactive: HCT-15 colon 109% | HT29 colon 98.3% | SNB-75 CNS 82.9% | SNB-19 CNS 98.4% | U251 CNS 99.4% | SK-MEL-5 melanoma 107% | UACC-62 melanoma 96.8% | LOX IMVI melanoma 109% | SK-MEL-28 melanoma 113% | SK-MEL-2 melanoma 105% | EKVX NSCLC 97.3% | SN12C renal 90% | UO-31 renal 87.8% | TK-10 renal 92.4% | ACHN renal 98.5% | CAKI-1 renal 93.8% | A498 renal 111% | CCRF-CEM leukemia 103% | MOLT-4 leukemia 96.8%
